Only a selection was taken, and hits are over-represented in it overall.
FXIa mix inh: blocks human factor XIa in pooled compound mixtures; P03951; inhibition, % at 5 µM; 0.19% of 62,000 active; purified FXIa, fluorogenic substrate;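 further: each value is inhibition by a whole ten-compound pool holding the compound; 0% = enzyme with no mixture and 100% = wells lacking enzyme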
TNAP act DEA: human TNAP activation, intermediate phosphate acceptor; P05186; purified TNAP, CDP-star luminescence, 100 mM DEA, 30 min; active compounds read high; scale: 0 levamisole-inhibited, 1 vehicle-only enzyme; 64,000 tested, under 10 active; activation factor at 20 µM;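 active means activation factor of at least 2 at 20 µM, relative to controls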
Target sequence (P05186 whole entry, looked up): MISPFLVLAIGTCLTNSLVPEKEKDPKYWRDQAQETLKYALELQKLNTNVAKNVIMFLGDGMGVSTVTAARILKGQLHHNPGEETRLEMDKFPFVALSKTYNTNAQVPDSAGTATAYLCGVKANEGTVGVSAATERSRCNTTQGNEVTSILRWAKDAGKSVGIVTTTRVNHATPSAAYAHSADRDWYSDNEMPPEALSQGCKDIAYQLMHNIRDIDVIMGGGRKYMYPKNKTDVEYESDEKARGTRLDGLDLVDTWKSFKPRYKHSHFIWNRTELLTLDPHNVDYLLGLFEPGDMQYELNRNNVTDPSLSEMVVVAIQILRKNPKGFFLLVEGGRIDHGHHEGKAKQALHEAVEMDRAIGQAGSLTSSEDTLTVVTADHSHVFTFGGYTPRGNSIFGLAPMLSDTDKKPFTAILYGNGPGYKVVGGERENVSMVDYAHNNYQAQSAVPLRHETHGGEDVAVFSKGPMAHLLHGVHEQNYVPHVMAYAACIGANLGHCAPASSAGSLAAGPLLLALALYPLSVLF
Calb biofilm kill: kills Candida albicans biofilms. C. albicans biofilm + clotrimazole, Alamar Blue. inhibition, % at 6 µM. 0.14% of 85,000 active;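 active means inhibition above 20%; inactive means inhibition below 20%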;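 further: preformed 24 hr biofilms exposed to compound for 48 hr; 0% = biofilm without compound and 100% = blank killed by clotrimazole plus chlorhexidine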
FXIIa mix inh: factor XIIa (human) inhibition, mixture screen; purified FXIIa, fluorogenic substrate, pooled mixtures; inhibition, % at 5 µM; 0.2% of 62,000 active; AID 684;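 further: 0% = enzyme without compound and 100% = no enzyme blank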
D1 mod: allosteric modulators of human D1 dopamine receptor; 5.9% of 58,000 active; B-score at 10 µM; AID 641; HEK293 D1, CRE-luciferase, dopamine EC30 potentiation; actives deviate in either direction;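 active means luminescence count or its row- and column-corrected plate score outside the 99.7% band of the plate's sample wells, on either side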
HePTP inhibitor: blocks human HePTP tyrosine phosphatase. recombinant HePTP phosphatase activity, OD absorbance. inhibition, % at 20 µM. 0.64% of 110,000 active. AID 521; in the data active means inhibition above about 50%;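 further: plate controls were vehicle for no effect and reference inhibitor for full effect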
The depositor's hits bear a star; x = no result given. Unless noted, no stated cut-off is given here; in the data, active means inhibition above about 20% (passing the limit was not always enough); inactive means the rest.

SMILES | FXIa mix inh | TNAP act DEA | Calb biofilm kill | FXIIa mix inh | D1 mod | HePTP inhibitor
O=C(O)/C(=C\c1cccc([N+](=O)[O-])c1)NC(=O)c1ccccc1 | x | x | x | x | x | -17
CC1(C)CC(=O)C2=C(C1)OC1=C(C(=O)CC(C)(C)C1)C2c1cc2c(cc1Cl)OCO2 | x | x | x | x | x | 2
CCCOc1ccccc1NC(=O)c1c(-c2ccccc2)noc1C | 0 | 0.8 | 30* | 6 | -1.4 | 10
O=C1C=CC(=O)C(/C(=C/NCc2ccccc2)[N+](=O)[O-])=C1 | x | x | x | x | x | 104*
CCc1nc(N)c(C#N)c(-c2ccc(O)c(OC)c2)c1C | 2 | 1 | 8 | -1 | x | -4
Cc1ccc(NC(=O)c2ccccc2F)nc1 | -4 | 0.9 | 7 | -20 | -3* | -1
CCOC(=O)N1CCN(C(=O)c2ccc3c(=O)n(Cc4ccccc4)c(=S)[nH]c3c2)CC1 | 57* | 1.1 | 7 | -4 | 0.44 | -14
Cc1ccc(C)c(C(=O)CSc2n[nH]c(C(C)C)n2)c1 | -8 | 0.9 | 1 | 3 | -6* | -1
Cn1c(=O)oc2cc(S(=O)(=O)Nc3ccc4c(c3)OCO4)ccc21 | 7 | 0.9 | -4 | 45* | -0.65 | 1
C/C(Cl)=C/CSc1nc2c(c(=O)[nH]c(=O)n2C)n1C(C)C | -1 | 1 | 3 | -13 | 7.9* | 6
COc1ccc2ccccc2c1-c1nnc2ccc(C(F)(F)F)cn12 | x | x | x | x | x | 3
CCOc1ccccc1NC(=O)Cc1ccc(Cl)cc1 | x | x | x | x | x | -1
Cc1cc(OCC(=O)Nc2ccc(S(=O)(=O)N3CCN(C)CC3)cc2)cc(C)c1Cl | 6 | 1 | 4 | 10 | -6.5* | -1
O=C(CC1Nc2ccccc2NC1=O)Nc1cccc(C(=O)O)c1 (stereo unspecified) | x | x | x | x | x | 52*
Cc1ccc(C)c(OCC(O)CN2CCCCC2C)c1 (stereo unspecified) | 10 | 0.9 | 4 | 11 | -6* | 8
O=C(N/N=C\c1cn(Cc2ccc(Cl)c(Cl)c2)c2ccccc12)c1ccc([N+](=O)[O-])cc1 | x | x | x | x | x | -13
Brc1cnn(-c2nc(N3CCOCC3)nc(N3CCOCC3)n2)c1 | -13 | 0.9 | 4 | -19 | 3.6* | 8
COc1cc(/C=N/N2C(=O)C3C4C=CC(CC4)C3C2=O)cc(I)c1O (stereo unspecified) | x | x | x | x | x | -7
C/C(=N/N1CCN(Cc2ccccc2Cl)CC1)c1cccc([N+](=O)[O-])c1 | x | x | x | x | x | 7
CS(=O)(=O)N/N=C/c1ccc2c(c1)OCO2 | x | x | x | x | x | -1
COc1cc([N+](=O)[O-])ccc1-c1ccc(/C=C2\C(=O)NC(=O)N(c3ccc(Cl)cc3)C2=O)o1 | x | x | x | x | x | 0
O=C(c1cc(-c2ccc(Cl)c(Cl)c2)on1)N1CCCC1 | 5 | 0.9 | 18 | 6 | 0.91 | -6
Cc1nnc(NC(=O)C2CCCO2)s1 (stereo unspecified) | 1 | 0.9 | 7 | 1 | x | 2
Cc1ccc(SCc2[nH]nc3c2C(c2ccc(C)o2)C(C#N)=C(N)O3)cc1 (stereo unspecified) | 86* | 0.8 | x | 6 | -0.22 | 7
O=C(/C=C/c1ccco1)Nc1ccccc1[N+](=O)[O-] | x | x | x | x | x | 84*
SMILES | FXIa mix inh | TNAP act DEA | Calb biofilm kill | FXIIa mix inh | D1 mod | HePTP inhibitor
COc1ccccc1NC(=O)CSc1nnc(-c2ccccn2)n1Cc1ccco1 | 50* | 0.9 | 5 | 3 | 0.89 | 4
O=C1CN(C(=O)CNC(=O)c2ccccc2)CC(=O)N1 | x | x | x | x | x | -8
CN1CCN(C(=O)c2cc(-c3ccccc3)on2)CC1 | 3 | 1 | -3 | 11 | -0.057 | 0
Cc1ccc(OCC(=O)N/N=C\C=N/NC(=O)COc2ccc(C)cc2)cc1 | x | x | x | x | x | -8
CCOC(=O)/C(C(=O)Nc1ccc(Cl)cc1Cl)=C1\NC(C)(C)Cc2ccccc21 | x | x | x | x | x | -9
COc1cc(C2NC(=S)NC(C)=C2C(=O)Nc2cccc(C)c2)ccc1O (stereo unspecified) | x | x | x | x | x | -12
O=C(Nc1nc2ccc3ccccc3c2s1)c1ccc(Cl)s1 | x | x | x | x | x | 104*
COc1ccc(S(=O)(=O)N2CCCC(C(=O)O)C2)cc1 (stereo unspecified) | 4 | 0.9 | 4 | -13 | -2.6* | -5
O=C(CCN1C(=O)COc2ccccc21)NCCCN1CCN(c2ccccc2F)CC1 | 7 | 0.9 | 6 | -6 | -3.1* | 12
COc1ccc2[nH]c(=O)c(CN(Cc3nnnn3Cc3ccc(F)cc3)CC3CCCO3)cc2c1 (stereo unspecified) | 6 | 0.9 | 1 | 21* | 0.083 | -2
CCc1ccc(N2C(=O)/C(=C/c3ccc(I)o3)C(=O)NC2=S)cc1 | x | x | x | x | x | 105*
Cc1cc(NC(=O)COC(=O)c2c(C)nn(-c3ccccc3)c2C)no1 | 6 | 1 | 8 | -1 | 0.24 | -6
Cn1c(C(=O)NCCN2CCOCC2)cc2c(=O)n(C)c3ccccc3c21 | 9 | 1 | 12 | 4 | -0.27 | 8
COc1ccc(-c2cc3nc4n(c(=O)c3s2)CCC4)cc1 | -20 | 0.9 | 3 | -4 | -5.9* | 12
O=C(O)c1ccc2c(c1)C1C=CCC1C(c1ccc([N+](=O)[O-])cc1)N2 (stereo unspecified) | x | x | x | x | x | 102*
COc1ccc(NC2c3ccccc3C(=O)N2Cc2ccco2)cc1OC (stereo unspecified) | 8 | 0.9 | -9 | 2 | 2.2 | 9
CCOC(=O)c1ccc(N2C(=O)c3n[nH]c(C)c3C2c2ccc(OC)c(OC)c2)cc1 (stereo unspecified) | -12 | 1 | 4 | 1 | -2.3* | 4
CCCn1c(C)cc(C(=O)CSc2nnc3n(CCC)c(=O)c4ccccc4n23)c1C | 5 | 0.9 | 6 | -19 | -1.5 | 12
CC(=O)c1c(N)c(C#N)c(C)n1-c1ccc(Br)cc1 | -2 | 0.9 | x | 9 | x | 3
Cc1ccc2cc3c(N)c(C(=O)N4CCOCC4)sc3nc2c1 | x | 0.9 | 9 | x | -2.4 | 6
O=C(Nc1nc2nc(-c3ccccc3)cc(-c3ccccc3)n2n1)c1ccco1 | 0 | 1 | x | -34 | -2.5* | 7
O=C(O)c1ccc(N2C(=O)c3cc(Cl)c(Cl)cc3C2=O)cc1 | x | x | x | x | x | 24
COc1ccccc1C=C1C(=O)NC(=S)N(c2ccccc2F)C1=O | x | x | x | x | x | 10
C=CCc1c(C)nc2cc(-c3ccc(I)cc3)[nH]n2c1=O | x | x | x | x | x | -5
CCOC(=O)c1cc(CC)sc1NC(N)=O | x | x | x | x | x | -5
SMILES | FXIa mix inh | TNAP act DEA | Calb biofilm kill | FXIIa mix inh | D1 mod | HePTP inhibitor
CC(C)CC(=O)NC(NC(=O)CC(C)C)c1cccc([N+](=O)[O-])c1 | x | x | x | x | x | 56*
CC1CCCN(S(=O)(=O)c2ccc3c(c2)CCN3C(=O)C2CCC2)C1 (stereo unspecified) | 9 | 0.9 | 3 | 4 | -4.1* | -2
COc1ccc(N2C(=O)/C(=C/c3cc([N+](=O)[O-])cc(OC)c3O)SC2=S)cc1 | x | x | x | x | x | 104*
O=C1NC(=Nc2ccc(O)cc2)S/C1=C\c1ccc([N+](=O)[O-])cc1 | x | x | x | x | x | 93*
CCOC(=O)c1cnn(-c2ncnc3c2oc2ccccc23)c1N | 10 | 1 | 7 | 11 | -3.7* | 8
CCC1CCc2c(sc(NC(=O)c3ccc(Br)o3)c2C(=O)OC)C1 (stereo unspecified) | x | x | x | x | x | 104*
